Test results reported in PubChem BioAssay AID1851 (National Center for Advancing Translational Sciences (NCATS), 2009).
In all, about 16,000 compounds went through this assay and about 5,700 (36%) were called active. About 24% were inconclusive and are not listed. The list shows a part of the results. A number with no mark means an inactive call. Calls come from the whole dose curve; as a rule, active = well fitted curve in the direction sought with a large enough effect; inconclusive = small, poorly fitted or top-dose-only effect, or effect the other way; inactive = no such curve, though single readings can be large or run the other way.

Target: Cytochrome P450 1A2 (Homo sapiens) (UniProt P05177)
Experiment: Cytochrome panel assay with activity outcomes
Conditions: recombinant CYP, pro-luciferin dealkylation, luminescence, p450-cyp1a2; series mostly up to 57.1 µM; activity, negative = inhibition: at the top concentration
% is set by controls: 0 for no effect and ±100 for the full control effect.

Sequence of Cytochrome P450 1A2 (Homo sapiens) (P05177 whole entry, looked up): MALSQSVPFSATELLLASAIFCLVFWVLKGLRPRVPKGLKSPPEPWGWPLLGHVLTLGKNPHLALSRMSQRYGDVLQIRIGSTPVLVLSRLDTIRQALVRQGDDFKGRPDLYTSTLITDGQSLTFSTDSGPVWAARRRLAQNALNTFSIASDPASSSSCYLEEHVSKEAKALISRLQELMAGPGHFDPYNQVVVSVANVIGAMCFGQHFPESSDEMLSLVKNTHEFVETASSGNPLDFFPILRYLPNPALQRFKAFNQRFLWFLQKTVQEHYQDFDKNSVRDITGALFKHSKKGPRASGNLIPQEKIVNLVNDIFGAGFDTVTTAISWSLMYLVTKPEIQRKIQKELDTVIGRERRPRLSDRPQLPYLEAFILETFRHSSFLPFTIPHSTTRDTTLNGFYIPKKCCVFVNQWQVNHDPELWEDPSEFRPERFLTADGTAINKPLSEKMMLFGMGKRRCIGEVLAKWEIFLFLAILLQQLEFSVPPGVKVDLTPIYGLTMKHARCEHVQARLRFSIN

| Structure (SMILES) | AC50 | activity, negative = inhibition |
| --- | --- | --- |
| COC(=O)C/C=C\[C@@H](C)[C@@H](/C=N\O[C@@H](C)CN1CCCc2nc(C)c(C)cc21)NS(=O)(=O)c1ccc(C)cc1 |  | -5.78% [at 11.4 µM] |
| O=C(O)[C@H](CCc1ccccc1)N1C(=O)c2ccccc2C1=O |  | -9.63% [at 2.29 µM] |
| COc1cccc(-c2cc(N(C)Cc3ccco3)ncn2)c1 | 794 nM (active) |  |
| COc1ncc2nc(CCc3ccccc3)c(=O)n(CCC#N)c2n1 | 15800 nM (active) |  |
| Cn1c(=O)c2c(ncn2CC(COCc2ccccc2Cl)OCc2ccccc2Cl)n(C)c1=O (stereo not given) |  | -8.25% |
| CC(C)Oc1ccc(/C(O)=C2/C(=O)C(=O)N(Cc3cccnc3)C2c2ccco2)cc1 (stereo not given) |  | -5.23% |
| CC(C)OC(=O)C1=C2SCC(=O)N2C(N)=C(C#N)C1 | 1260 nM (active) |  |
| COc1ccccc1CNc1nc(-c2ccc(N(C)C)cc2)nc2ccccc12 | 2510 nM (active) |  |
| O=P(Cc1cc[n+]([O-])cc1)(c1ccccc1)c1ccccc1 |  | 13.4% |
| COc1ccc(N2CCN(S(=O)(=O)c3ccc4c(c3)CCCC4)CC2)c([N+](=O)[O-])c1 |  | -18.7% |
| CCOC(=O)c1ccc(NC(=O)C2CCCO2)cc1 (stereo not given) | 2510 nM (active) |  |
| CN(C)c1ccc(-c2cc(NCc3ccccc3)ncn2)cc1 | 1000 nM (active) |  |
| COc1ccc(/C=C(/NC(C)=O)C(=O)O)cc1 |  | -26.8% |
| CCc1cc[n+](-c2nc3ccccc3nc2C(=C=[N-])C#N)cc1 |  | -14% |
| Cc1ccc(NC(=O)CCC(=O)c2ccc(F)cc2)cc1Cl | 6310 nM (active) |  |
| CC1(C)CC(=O)C([C@H]2C3=C(CC(C)(C)CC3=O)Oc3ccccc32)C(=O)C1 |  | -6.77% |
| N=C(N)SCc1cccc2c(=O)cc(-c3ccccc3)oc12 | 126 nM (active) |  |
| OCCCCNCc1ccc(OCc2ccccc2Cl)cc1 | 5010 nM (active) |  |
| CN(C)c1ncc2nc(-c3cccs3)c(=O)n(C[C@H]3CCCO3)c2n1 | 1580 nM (active) |  |
| COc1ccc(-c2nnc(-c3ccc(OCC(C)C)cc3)o2)cc1 |  | -20.8% |
| CC1(C)Cc2c(sc3nc(-c4ccccc4)n(N)c(=O)c23)CO1 | 7080 nM (active) |  |
| Cn1c(=O)c(C(=O)CN2CCOCC2)c(N)n(Cc2ccccc2)c1=O |  | 7.04% |
| O=C(N/N=C/c1cc([N+](=O)[O-])ccc1N1CCNCC1)c1ccc([N+](=O)[O-])cc1 |  | -24.1% |
| CC(=O)NCCc1c(Cc2ccccc2)[nH]c2ccccc12 | 12600 nM (active) |  |

| Structure (SMILES) | AC50 | activity, negative = inhibition |
| --- | --- | --- |
| CC(=O)OC[C@@H]1O[C@@H](O/N=C2/C[C@@H](O)[C@@H](O)[C@@H]3[C@@H]4C(=O)N(C5CCCCC5)C(=O)[C@H]4CC[C@H]23)[C@H](OC(C)=O)[C@H](OC(C)=O)[C@@H]1OC(C)=O |  | -1.1% [at 11.4 µM] |
| Cc1cccc(Nc2ccccc2C(=O)O)c1C | 5010 nM (active) |  |
| COC(=O)N1CCC2(CC1)CN(C(c1ccccc1)c1ccccc1)C2 |  | -2.53% |
| NC1=C2NC=N[C@@H]2N(C/C=C\c2ccccc2)C=N1 |  | -12.4% [at 2.29 µM] |
| C=CC[n+]1c(-c2ccc(C)cc2)csc1NNC(=O)Nc1ccccc1 | 10000 nM (active) |  |
| Cn1c(=O)c(-c2ccccc2)nc2cncnc21 | 631 nM (active) |  |
| Cc1ccc(N=Nc2ccc(N)cc2C)c(S(N)(=O)=O)c1 | 501 nM (active) |  |
| Nc1ncnc2c1nc(-c1ccccc1)n2[C@H]1O[C@@H](CO)[C@@H](O)[C@H]1O |  | -16.8% [at 2.29 µM] |
| COCC(=O)N1CCC[C@@]2(CCN(C(=O)Nc3cccc(F)c3)C2)C1 |  | 0.683% |
| CN(C)C(=O)c1ccc(-c2ccc3ncnc(Nc4ccccc4)c3c2)cc1 | 15800 nM (active) |  |
| CN1CCN(c2ncc3nc(-c4cccs4)c(=O)n(C[C@H]4CCCO4)c3n2)CC1 | 12600 nM (active) |  |
| CCCCCCCCCCC/C=C\C(C)(C)/C=C\CCCC(=O)O | 39800 nM (active) |  |
| COc1cccc(-c2nc(N(C)Cc3ccco3)c3ccccc3n2)c1 | 316 nM (active) |  |
| Cc1cccc(CNc2nc(-c3ccoc3)nc3ccccc23)c1 | 1260 nM (active) |  |
| Brc1ccc2cccnc2c1 | 2510 nM (active) |  |
| Cc1ccc(NCCC(=O)c2ccc(Cl)cc2)cc1C | 631 nM (active) |  |
| COc1ccccc1CN1CCCC2(CCN(C(=O)c3csnn3)CC2)C1 |  | -22.1% |
| O=[N+]([O-])c1cc(/C=N/N2CCN(C3c4ccccc4-c4ccccc43)CC2)ccc1Cl |  | -17% |
| O=[N+]([O-])c1cccc(/C=N\Nc2ccc3ccccc3n2)c1O | 794 nM (active) |  |
| O=c1oc(-c2ccco2)nc2c1cnn2-c1ccccc1 | 2000 nM (active) |  |
| CC(=O)C[C@H](O)[C@@H](NC(=O)OC(C)(C)C)C(C)C |  | 0.505% [at 11.4 µM] |
| COc1cnc(-c2ccccc2)nc1Oc1cccc(C)c1 | 3160 nM (active) |  |
| CCCC[C@@H]1C[C@H]1C(NC(=O)c1ccco1)c1ccc(-c2ccccc2)cc1 (stereo not given in full) | 5010 nM (active) |  |
| C/C(CC/C(C)=N/O)=N/O |  | -12.6% [at 2.29 µM] |

| Structure (SMILES) | AC50 | activity, negative = inhibition |
| --- | --- | --- |
| COc1ccccc1CN1CCCC2(CCN(C(=O)c3cccn3C)CC2)C1 |  | -18.4% |
| CN(C)c1ncnc2ccc(-c3ccccc3C(F)(F)F)cc12 | 631 nM (active) |  |
| CCNc1ncc2nc(-c3ccc(Cl)cc3)c(=O)n(C)c2n1 | 398 nM (active) |  |
| COc1ccc(CNC(=O)Cc2csc(Nc3nc(=S)[nH]c4ccccc34)n2)cc1 | 4470 nM (active) |  |
| c1ccc(Nc2ncnc3ccc(-c4ccoc4)cc23)cc1 | 1580 nM (active) |  |
| CCN(CC)c1cc(C)c2cc(NC(=O)CNC(C)=O)ccc2n1 |  | -11.9% |
| Cn1c(=O)c(-c2ccc(F)c(F)c2)nc2cncnc21 | 158 nM (active) |  |
| Cc1ccc(OCC(=O)NNC(=O)c2cc3ccccc3o2)cc1 |  | -13.1% |
| Cc1ccc(NCCC(=O)c2ccc(Cl)cc2)cc1 | 251 nM (active) |  |
| CN(C)[C@H]1C(=O)C(C(=O)NCN2CCCC2)=C(O)[C@]2(O)C(=O)C3=C(O)c4c(O)cccc4[C@](C)(O)[C@H]3C[C@H]12 |  | -17.5% [at 11.4 µM] |
| CCN1C(=O)[C@H]2[C@H]3[C@H](O)[C@H](O)C/C(=N/NC(=O)OCc4ccccc4)[C@H]3CC[C@@H]2C1=O |  | -7.29% [at 11.4 µM] |
| C=CCNC(=O)c1onc(CSc2ccc(F)cc2)c1C(=O)O |  | -2.62% |
| O=C(c1ccncc1)N1CCC2(CC1)CCN(c1ccccc1)CC2 |  | -23.6% |
| CC(C)CNS(=O)(=O)c1cc(C(=O)N2CC(C)OC(C)C2)c(Cl)cc1Cl (stereo not given) |  | 2.27% |
| Cc1cc(CN2CCCCC2)c(O)c(CN2CCCCC2)c1 |  | -18.8% [at 2.29 µM] |
| CO[C@@H]1/C=C\CC(=O)N[C@@H](C)C(=O)OC[C@@H](OC)[C@H](C)/C=C\CC(=O)OC[C@H]1C |  | -4.89% [at 11.4 µM] |
| Clc1ccc(Cn2c(CN3CCCC3)nc3ccccc32)cc1 | 10000 nM (active) |  |
| CN(C)c1ccc(-c2ccc3ncnc(-n4ccnc4)c3c2)cc1 | 316 nM (active) |  |
| CCOC(=O)c1cnc(-c2ccccc2)nc1Oc1ccc(Cl)cc1 | 200 nM (active) |  |
| COc1ccc(/C=N/n2cnc3c([nH]c4ccc(Br)cc43)c2=O)cc1CN1CCOCC1 | 12600 nM (active) |  |
| CC[C@H](C)[C@@H]1O[C@]2(CC[C@@H]1C)C[C@H]1C[C@H](CC=C(C)[C@@H](O[C@H]3C[C@H](OC)[C@H](O[C@H]4C[C@H](OC)[C@H](O)[C@H](C)O4)[C@H](C)O3)[C@@H](C)C=CC=C3CO[C@@H]4[C@@H](O)C(C)=C[C@H](C(=O)O1)[C@@]34O)O2 |  | -8.74% |
| CC(=O)c1cn(CC(=O)Nc2c(C)cccc2C)c2ccccc12 |  | -15.1% |
| Cc1cc(C)n2nc(SCc3cc(=O)oc4ccc5ccccc5c34)nc2n1 | 5620 nM (active) |  |
| CS(=O)(=O)Nc1cccc(-c2nc(Nc3ccccc3)c3ccccc3n2)c1 | 794 nM (active) |  |

| Structure (SMILES) | AC50 | activity, negative = inhibition |
| --- | --- | --- |
| O=C(CCC(=O)Nc1ccccc1)NNC(=O)c1cccs1 |  | -23.3% |
| NC(=S)NCCC[C@@H](N)C(=O)O |  | -14.7% |
| CC(=O)N1CCC2(CCCN(c3cccc(-c4ccccc4)c3)C2)CC1 | 5010 nM (active) |  |
| C=CCc1cccc2cc(C(=O)N(CC)CC)c(=O)oc12 | 1410 nM (active) |  |
| CN(C)c1nc(-c2cccc(NS(C)(=O)=O)c2)nc2ccccc12 | 501 nM (active) |  |
| O=C(c1cnccn1)N1CCC2(CC1)CN(c1ccccn1)C2 |  | -12.9% |
| C[C@@H]1NCC[C@H](CC(=O)O)[C@H]1CC(=O)O |  | -6.87% [at 11.4 µM] |
| Cc1cnc(CNc2ncnc3ccc(-c4ccc5c(c4)OCO5)cc23)cn1 | 398 nM (active) |  |
| COc1ncc2nc(CCc3ccccc3)c(=O)n(C3CC3)c2n1 | 3160 nM (active) |  |
| Cc1sc(NC(=O)c2ccco2)c(C(c2cccnc2)N2CCCC2)c1C (stereo not given) | 14100 nM (active) |  |
| Cc1[nH]c(N)nc(=S)c1CCC(=O)O |  | -11.2% [at 11.4 µM] |
| S=C1N[C@H](c2ccccc2)N[C@H](c2ccccc2)S1 | 3160 nM (active) |  |
| CC1(C)C(=O)N(CCN2CCC(C(=O)c3ccc(F)cc3)CC2)c2ccccc21 | inactive |  |
| COc1cccc(-c2cncnc2N(C)Cc2ccco2)c1 | 10000 nM (active) |  |
| Cc1ccc(NC(=O)/C(=C\c2cccnc2)NC(=O)c2ccco2)cc1 |  | -29.4% |
| CCCC(=O)N1CCN(c2ccc(NC(=O)c3sc4ccccc4c3Cl)cc2)CC1 |  | 9.92% |
| O=C(Nc1nnc(C2CC2)s1)c1ccncc1 | 12600 nM (active) |  |
| O=C(O)c1ccccc1/C=N\N=C1c2ccccc2-c2ccccc21 | 316 nM (active) |  |
| CS(=O)(=O)N1CCC[C@@]2(CCN(c3ccncc3)C2)C1 |  | -0.751% |
| O=c1[nH]c2cc(Br)cnc2nc1/C=C(\O)c1ccc(F)cc1 | 398 nM (active) |  |
| COc1ccc(C(=O)NNC(=O)Cc2ccc(-c3ccccc3)cc2)cc1OC |  | -20.2% |
| O=C(O)CSc1nc2ccccc2[nH]1 |  | -19.8% [at 11.4 µM] |
| O=c1c2ccccc2ncn1CCCSc1ccccc1 | 7080 nM (active) |  |
